A selection: hits, their analogues and other compounds. The true share with any hit is near 4.8%.
DAX1 inh-1 = DAX1 (NR0B1) inhibitors, primary screen, cell-based, HEK293, Gal4-DAX1, luciferase luminescence; inhibition, % at 6.75 µM; actives 0.99% (n = 340,000); HEK293 Gal4-DAX1 luciferase reporter; AID 504766, 2011;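 active = inhibition above the mean over all tested compounds plus 3 SD, cut at about 4.2% in these data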;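 also: 0% = DAX1-transfected cells with DMSO and 100% = empty-vector control cells with DMSO; inhibition shows as a rise in luminescence from relieved DAX1 repression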
Target sequence (P51843 207-470 limits assumed): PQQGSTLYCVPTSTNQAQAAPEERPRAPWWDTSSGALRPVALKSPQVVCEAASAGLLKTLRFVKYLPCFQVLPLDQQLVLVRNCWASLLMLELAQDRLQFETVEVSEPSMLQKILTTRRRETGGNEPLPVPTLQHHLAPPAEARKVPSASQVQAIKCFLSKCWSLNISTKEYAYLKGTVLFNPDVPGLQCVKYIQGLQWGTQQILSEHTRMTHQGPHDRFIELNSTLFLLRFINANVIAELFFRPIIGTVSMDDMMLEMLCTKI
SMARCA2 act = SMARCA2 (BRM) function activators, primary screen, cell-based, luminescence, high throughput; MG213 cells, MMTV-luciferase reporter, dexamethasone, overnight; activation, % at 9.1 µM; actives 1% (n = 370,000); AID 652017, 2013; in the data active = activation above about 7.8%;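 also: 0% = vehicle wells and 100% = reference activator wells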
hgDAF-12 ag = H. glycines DAF-12 receptor agonists, primary screen, cell-based, luminescence, HEK293, GAL4 fusion, UAS-luciferase. Nuclear hormone receptor DAF-12 (Heterodera glycines), GAL4 fusion. HEK293 GAL4-hgDAF12 UAS-luciferase reporter, agonist luminescence; normalized to butyrate control. activation, % at 6.8 µM. actives 1.8% (n = 370,000). AID 687014, 2013;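 active = activation above a cutoff set at the mean of all screened compounds plus 3 SD, cut at about 10% in these data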;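 also: 0% = DMSO wells and 100% = sodium butyrate wells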
hcDAF-12 act = H. contortus DAF-12 nuclear receptor activators, primary screen, cell-based, luminescence, HEK293, lit1-tk-luc reporter; activation, % at 6.8 µM; actives 1.4% (n = 370,000); HEK293 hcDAF-12 lit1-tk-luc reporter; 0% DMSO, 100% Δ7-dafachronic acid;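 active = activation above the mean of all tested compounds plus 3 SD, cut at about 5.5% in these data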;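 also: 100% = response to 3 µM Δ7-dafachronic acid high control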
DAX1 inh-2 = DAX1 (NR0B1) inhibitors on StAR promoter, primary screen, cell-based, luminescence, SF-1 (NR5A1), full-length DAX-1. HEK293T StAR-luciferase reporter, SF-1/DAX-1 repression relief. inhibition, % at 6.8 µM. actives 1.1% (n = 370,000);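 active = inhibition above the mean over all tested compounds plus 3 SD, cut at about 3.6% in these data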;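 also: 0% = DAX-1 cells with DMSO and 100% = cells lacking DAX-1 with DMSO; higher inhibition means more luminescence from relief of DAX-1 repression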
ssDAF-12 act = S. stercoralis DAF-12 nuclear receptor activators, primary screen, cell-based, luminescence, HEK293, GRIP1 co-expression, lit1-tk-luc | Nuclear hormone receptor DAF-12 (Strongyloides stercoralis) | HEK293 ssDAF-12/GRIP1 lit1-tk-luc reporter; % of 3 µM dafachronic acid response | activation, % at 6.8 µM | actives 1% (n = 370,000) | AID 652126, 2013;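 active = activation above the mean over all tested compounds plus 3 SD, cut at about 0.9% in these data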;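 also: 0% = DMSO-only wells and 100% = 3 µM delta7-dafachronic acid wells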
The depositor's hits bear a star; . = not tested or not shown.

SMILES	DAX1 inh-1	SMARCA2 act	hgDAF-12 ag	hcDAF-12 act	DAX1 inh-2	ssDAF-12 act
Cc1ccc(C(=O)OCn2ncc(Cl)c(Cl)c2=O)cc1	-1.1	-10.0	-6.1	-1.2	-2.1	-1.1
COc1ccc(-c2noc(-c3cccnc3)n2)cc1OC	3.6	5.9	8.9	1.1	1.6	-1.0
COc1ccc(-n2cnnc2SCC(=O)c2cc(C)n(Cc3cccs3)c2C)cc1	-0.8	3.9	-0.2	-2.1	0.0	-1.3
Cc1c(C)c2ccc(OCC(=O)NCc3ccccn3)cc2oc1=O	-0.2	-1.8	1.1	2.3	-4.2	-1.3
CCN(CC)CCN1C(=O)C(=O)/C(=C(/O)c2ccc(OC)cc2)C1c1ccco1 (stereo not given)	0.5	2.1	0.6	0.5	-0.1	-0.9
Cc1cc(SCC(=O)c2cc3ccccc3o2)nc2ccccc12	-0.2	4.5	4.3	4.8	1.3	1.1*
Cc1ccc2nc3sc(C(=O)N4CCOCC4)c(N)c3cc2c1	1.3	0.6	8.6	6.5*	3.7*	0.7
Clc1ccccc1CSc1cc2c(nn1)-c1ccccc1CC2	0.7	4.7	11.1*	3.9	1.5	0.0
C(=N\c1nc2ccccc2n1CCN1CCCCC1)/c1cccs1	1.0	-0.2	-1.0	3.1	0.4	-0.1
N#Cc1ccccc1C[C@H](N)C(=O)NC[C@H]1O[C@@H](n2ccc(N)nc2=O)[C@H](O)[C@@H]1O	0.0	-3.6	3.5	-0.8	-1.9	-1.6
COC(=O)c1c(NC(=O)c2ccccc2)sc(C(N)=O)c1C	0.0	0.9	-3.6	3.5	1.8	1.0*
CCOCCCN1CC(C(=O)NCc2ccc3c(c2)OCO3)CC1=O (stereo not given)	-0.1	-0.4	1.0	-0.5	-0.1	-1.2
Cc1ccccc1C(=O)NNC1CC(=O)N(c2ccc3c(c2)OCCO3)C1=O (stereo not given)	1.1	-0.6	-1.0	0.8	-0.3	-1.1
COC(=O)c1[nH]c2cc(OC)ccc2c1NC(=O)c1c(F)cccc1F	0.0	-1.1	0.6	-2.2	-0.7	-1.7
COCCNC(=O)/C(C#N)=C/c1ccc(OCc2ccc(F)cc2)cc1	-0.2	-2.3	13.0*	1.7	-1.2	-1.5
Cc1cccc(-c2nc(C#N)c(NCC3CCCO3)o2)c1 (stereo not given)	1.8	1.7	5.5	1.1	0.4	-0.6
COC(=O)CSc1nc2cc(C)cc(C)c2cc1C#N	-0.6	0.9	6.5	0.7	0.1	-0.8
O=C(NC(=S)Nc1ccccc1Cl)c1cncc(C#Cc2ccccc2)c1	4.4*	-0.2	-0.7	-1.5	0.1	-0.9
Cc1cc(OCC(=O)OCC(=O)NC2CCS(=O)(=O)C2)ccc1Cl (stereo not given)	2.7	-1.6	1.9	5.9*	1.4	-1.3
CCCCN(C(=O)c1cc(-c2ccncc2)nc2ccccc12)c1c(N)n(CC(C)C)c(=O)[nH]c1=O	-0.4	7.9*	0.2	1.5	1.1	-0.7
O=C1c2ccccc2C(=O)C1c1ccc(Cl)cc1	0.8	1.4	5.6	3.0	2.0	-1.2
CN(C)c1ccc(C=NNC(=S)Nc2ccc(F)cc2)cc1	5.0*	1.9	11.4*	0.1	1.4	-0.8
COc1ccc(OCc2cc(C(=O)N[C@H]3CCCCNC3=O)no2)c(Cl)c1	1.2	2.4	4.2	1.4	3.6*	-0.7
CCCc1nnc(SCC(=O)N(CC)CC)n1CC1CCCO1 (stereo not given)	5.5*	-2.8	-2.1	0.2	0.4	-1.2
CCN(CC)CCCNC(=S)N(Cc1cccnc1)Cc1cc2cc(C)cc(C)c2[nH]c1=O	0.7	-0.8	5.2	1.5	3.3	-0.1
Cn1c(=O)[nH]c(=O)c2c1nc(SCC(=O)O)n2CCOc1ccccc1	2.4	1.5	1.9	-0.4	0.0	0.9*
O=c1c2ccccc2oc2cc(-c3ccc4[nH]ccc4c3)ccc12	-1.9	2.9	11.2*	3.0	0.2	-0.4
